Compounds with a hit are over-represented: about 27% of the library has one in this group of screens.
CYP2C9 activ – increases human cytochrome P450 2C9 activity | P11712 | recombinant CYP2C9, luciferin-H conversion, luminescence; active compounds read high; factor 1 = untreated enzyme, 0 = blocked | activation factor at 5 µM | 96,000 tested, 1.4% active;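 active = activation factor of 2 or more for CYP2C9 at a 5 µM dose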;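 note: 0 = sulfaphenazole-blocked wells and 1 = vehicle-only wells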
Target sequence (P11712 whole entry, looked up): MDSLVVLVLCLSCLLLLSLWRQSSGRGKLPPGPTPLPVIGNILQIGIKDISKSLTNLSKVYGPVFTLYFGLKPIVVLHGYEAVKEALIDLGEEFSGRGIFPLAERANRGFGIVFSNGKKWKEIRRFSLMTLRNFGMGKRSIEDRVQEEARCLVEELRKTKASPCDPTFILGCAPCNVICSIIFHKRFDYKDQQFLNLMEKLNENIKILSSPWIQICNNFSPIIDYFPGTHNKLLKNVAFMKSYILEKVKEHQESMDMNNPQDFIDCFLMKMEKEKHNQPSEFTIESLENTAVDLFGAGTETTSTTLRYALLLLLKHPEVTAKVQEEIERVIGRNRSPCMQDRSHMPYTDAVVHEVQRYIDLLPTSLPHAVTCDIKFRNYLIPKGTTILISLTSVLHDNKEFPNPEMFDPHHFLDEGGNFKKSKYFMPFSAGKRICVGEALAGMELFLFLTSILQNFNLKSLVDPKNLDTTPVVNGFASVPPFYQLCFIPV
Cav32 inh – human Cav3.2 channel inhibition, primary screen; Cav3.2-expressing cells, Fluo-4 calcium fluorescence FDSS; active compounds read low; O95180; 100,000 tested, 4% active; B-score at 10 µM; AID 449739;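 active = single-dose well whose peak fluorescence ratio is a statistical outlier from its plate by either plate-standardised score or position-corrected B-score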
CYP2C19 inh – inhibitors of human CYP2C19; inhibition, % at 5 µM; P33261; 96,000 tested, 21% active; CYP2C19 Supersomes, luciferin-H EGE luminescence, 30 min;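 active = CYP2C19 inhibition above a set limit at 5 µM in the primary screen, cut at about 50% in these data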;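 note: plate controls were negative control wells for no effect and 2.5 mM tranylcypromine positive control for full effect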
CYP2C19 activ – increases human CYP2C19 enzyme activity. P33261. 96,000 tested, under 10 active. activation factor at 5 µM. recombinant CYP2C19, luciferin-H EGE luminescence; active compounds read high; 0 = fully inhibited enzyme, 1 = untreated enzyme;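 active = activation factor of at least 2 at 5 µM in the primary screen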;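 note: 0 = wells with 2.5 mM tranylcypromine and 1 = vehicle-only wells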
CYP2C9 inhib – human CYP2C9 inhibition | P11712 | CYP2C9 Supersomes, luciferin-H conversion, luminescence | inhibition, % at 5 µM | 96,000 tested, 20% active | AID 777;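 active = blocking of liver enzyme CYP2C9 beyond about 50% at 5 µM, limit read from the data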
Starred values were filed as active, the others as inactive.

`COc1ccc2c(c1OC)C(=O)N(C(C)C(=O)O)C2=O` (stereo not given) gave CYP2C9 activ 1, Cav32 inh -0.16, CYP2C19 inh -8, CYP2C19 activ 1.1 and CYP2C9 inhib -4.
For CCCCCc1ccc(CC(=O)Nn2c(C)nc3ccccc3c2=O)cc1 the results were CYP2C9 activ 0.1, Cav32 inh -3.6, CYP2C19 inh 60*, CYP2C19 activ 0.4 and CYP2C9 inhib 95*.
For Cc1cccc(Cn2c(CN3CCN(Cc4ccccc4)CC3)nc3c2c(=O)[nH]c(=O)n3C)c1 the results were CYP2C9 activ 0.9, Cav32 inh 0.05, CYP2C19 inh 8, CYP2C19 activ 0.9 and CYP2C9 inhib 7.
For O=S(=O)(Nc1cccnc1)c1ccc(C2CCCCC2)cc1 the results were CYP2C9 activ 1, Cav32 inh -1.7, CYP2C19 inh 4, CYP2C19 activ 1 and CYP2C9 inhib 4.
For Cc1cccc(-c2noc(CCC(=O)NCC3CCCO3)n2)c1 (stereo not given) the results were CYP2C9 activ 1.1, Cav32 inh 0.46, CYP2C19 inh 60*, CYP2C19 activ 0.4 and CYP2C9 inhib -12.
Screening CC1(c2ccncc2)Nc2ccccc2-c2nc3ccccc3n21 (stereo not given) returned CYP2C9 activ 0.1, Cav32 inh 0.56, CYP2C19 inh 97*, CYP2C19 activ 0 and CYP2C9 inhib 90*.
O=C(Cn1cnc2ccccc2c1=O)N1CCN(c2ccccc2)CC1 was read as Cav32 inh 0.81.
For CCOc1ccc(/C(O)=C2\C(=O)C(=O)N(c3cc(C)on3)C2c2ccccc2OC)cc1 (stereo not given) the results were CYP2C9 activ 1.1, Cav32 inh -0.19, CYP2C19 inh -1, CYP2C19 activ 1 and CYP2C9 inhib -9.
COc1ccc2c(c1OC)CN(C)CCc1cc3c(cc1C(O)C2)OCO3 (stereo not given) was read as CYP2C9 activ 1.2, Cav32 inh 0.34, CYP2C19 inh 80*, CYP2C19 activ 0.2 and CYP2C9 inhib -23.
`O=c1cc(CN2CCN(CCO)CC2)c2cc3c(cc2o1)CCC3` gave CYP2C9 activ 1.1, Cav32 inh 0.99, CYP2C19 inh 1, CYP2C19 activ 1 and CYP2C9 inhib -13.
COc1ccc(OC)c(NC(=O)C2CCN(c3nc(C)cc(C)n3)CC2)c1 was read as CYP2C9 activ 1.3, Cav32 inh -0.57, CYP2C19 inh 13, CYP2C19 activ 0.9 and CYP2C9 inhib -33.
`Cc1ccccc1NC(=O)CN(c1ccc(F)cc1)S(C)(=O)=O` gave CYP2C9 activ 0.9, Cav32 inh 1.7, CYP2C19 inh 33, CYP2C19 activ 0.7 and CYP2C9 inhib 7.
For CCOC(=O)N1CCC(NC(=O)c2cccc3c2C(=O)N(c2ccc(OC)cc2)C3)CC1 the results were CYP2C9 activ 0, Cav32 inh 1.4, CYP2C19 inh 97*, CYP2C19 activ 0 and CYP2C9 inhib 98*.
C=CCNC(=O)CN(c1ccc(F)cc1)S(=O)(=O)c1ccc(OC)cc1 was read as CYP2C9 activ 0.4, CYP2C19 inh 92*, CYP2C19 activ 0.1 and CYP2C9 inhib 64*.
Screening CCOc1cc(/C=N/O)cc(Cl)c1OC returned CYP2C9 activ 1.1, Cav32 inh -0.62, CYP2C19 inh 6, CYP2C19 activ 0.9 and CYP2C9 inhib -8.
Screening CCN1C2=C(C(=O)CCC2)C(c2ccc(O)cc2)C2=C1CCCC2=O returned CYP2C9 activ 1, Cav32 inh -0.14, CYP2C19 inh -7, CYP2C19 activ 1.1 and CYP2C9 inhib -4.
CCOc1ccc(-c2noc(COC)n2)cc1OC was read as CYP2C9 activ 1.1, Cav32 inh -1.9, CYP2C19 inh -6, CYP2C19 activ 1.1 and CYP2C9 inhib -9.
For CN1Cc2c(N3CCOCC3)nc(SCc3ccccc3)c(C#N)c2CC1(C)C the results were CYP2C9 activ 0.1, Cav32 inh -4, CYP2C19 inh 41, CYP2C19 activ 0.6 and CYP2C9 inhib 91*.
Screening O=C(Nc1ccccc1)c1cc(N2CCOCC2)nc2ccccc12 returned CYP2C9 activ 0.5, Cav32 inh 0.4, CYP2C19 inh 20, CYP2C19 activ 0.8 and CYP2C9 inhib 51*.
Screening Cc1ccc(C)c(N2CCN(C(=O)c3cc4ccccc4oc3=O)CC2)c1 returned CYP2C9 activ 0.8, Cav32 inh -2.3, CYP2C19 inh 38, CYP2C19 activ 0.6 and CYP2C9 inhib 20.
`Cc1cc(C)c(C(N)=O)c(NCCc2ccccc2)n1` gave CYP2C9 activ 0.9, Cav32 inh 0.47, CYP2C19 inh 56*, CYP2C19 activ 0.4 and CYP2C9 inhib 8.
`Cc1ccc(CC(=O)Nc2cccc(C)n2)cc1` gave CYP2C9 activ 0.8, Cav32 inh -0.88, CYP2C19 inh 74*, CYP2C19 activ 0.3 and CYP2C9 inhib 23.
`COC(=O)c1cccc(NC2CC(=O)N(c3ccc(OC)c(OC)c3)C2=O)c1` (stereo not given) gave CYP2C9 activ 0.9, Cav32 inh 0.7, CYP2C19 inh 53*, CYP2C19 activ 0.5 and CYP2C9 inhib 10.
Screening O=C(CCc1ccc(S(=O)(=O)N2CCOCC2)cc1)OCc1nc2ccccc2s1 returned CYP2C9 activ 0.7, Cav32 inh 2.4, CYP2C19 inh -1, CYP2C19 activ 1 and CYP2C9 inhib 25.
N#Cc1nc(-c2cccs2)oc1NCCc1ccccc1 was read as CYP2C9 activ 0.3, Cav32 inh -3.9, CYP2C19 inh 26, CYP2C19 activ 0.7 and CYP2C9 inhib 68*.
For Cn1c(SCC(=O)N2CCCCC2)nc2cccnc21 the results were CYP2C9 activ 1, Cav32 inh 0.044, CYP2C19 inh 9, CYP2C19 activ 0.9 and CYP2C9 inhib 0.
CCN(CC)c1nc2ccccc2c(N)c1-c1ccccc1 was read as CYP2C9 activ 0.6, Cav32 inh -2.4, CYP2C19 inh 37, CYP2C19 activ 0.6 and CYP2C9 inhib 36.
`O=C(CN1C(=O)c2cccc3cccc1c23)N1CCN(c2ccccc2)CC1` gave CYP2C9 activ 1.5, Cav32 inh 0.94, CYP2C19 inh 20, CYP2C19 activ 0.8 and CYP2C9 inhib -46.
Cc1cccc(OCCCCc2c(C)n[nH]c2C)c1C was read as CYP2C9 activ 0.3, Cav32 inh -3.1, CYP2C19 inh 88*, CYP2C19 activ 0.1 and CYP2C9 inhib 74*.
`COc1ccc(C2C3=C(Nc4ncnn42)c2ccccc2CCC3)cc1` (stereo not given) gave CYP2C9 activ 0.3, Cav32 inh -0.081, CYP2C19 inh 92*, CYP2C19 activ 0.1 and CYP2C9 inhib 68*.
For CCOC(=O)N1CCN(S(=O)(=O)c2cc(-c3nn4c(C)nnc4c4ccccc34)ccc2C)CC1 the results were CYP2C9 activ 0.2, Cav32 inh 3.1, CYP2C19 inh 56*, CYP2C19 activ 0.4 and CYP2C9 inhib 80*.
For O=C(Nc1cccnc1)c1ccccc1Oc1ccccc1 the results were CYP2C9 activ 0.5, Cav32 inh 1.1, CYP2C19 inh 64*, CYP2C19 activ 0.4 and CYP2C9 inhib 55*.
